Bioassay records (PubChem)
D2 PAM-1 – potentiates the human D2 dopamine receptor allosterically; potentiation, % (concentration not given with the values); actives 0.23% (n = 360,000); P14416; DiscoveRx D2 beta-arrestin cells, luminescence, 90 min; 100% = 57 uM dopamine signal; in the data active = potentiation above about 50%; inconclusive = mostly about 30% to 49%
Target sequence (P14416 whole entry, looked up): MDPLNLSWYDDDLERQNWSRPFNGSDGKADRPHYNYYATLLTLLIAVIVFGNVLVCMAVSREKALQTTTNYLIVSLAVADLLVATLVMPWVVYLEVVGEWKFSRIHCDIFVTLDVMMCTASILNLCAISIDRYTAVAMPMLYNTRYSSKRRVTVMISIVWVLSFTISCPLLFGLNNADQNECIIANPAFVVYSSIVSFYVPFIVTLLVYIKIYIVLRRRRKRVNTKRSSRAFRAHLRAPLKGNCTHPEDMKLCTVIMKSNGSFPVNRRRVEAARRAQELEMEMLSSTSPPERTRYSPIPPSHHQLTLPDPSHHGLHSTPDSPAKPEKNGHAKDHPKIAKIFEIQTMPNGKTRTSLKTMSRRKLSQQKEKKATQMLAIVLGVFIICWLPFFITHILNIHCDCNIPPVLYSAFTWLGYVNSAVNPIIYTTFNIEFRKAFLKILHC
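D2 cells co-treated with compound plus 50 nM dopamine (EC20) for 90 min at 37 deg C to detect potentiation. Beta-arrestin recruitment was read as enzyme-fragment luminescence after 1 h at ambient temperature. Full response was set by 57 uM dopamine.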
D2 PAM-2 – positively modulates the human D2 dopamine receptor allosterically | HEK293 T-REx D2, calcium flux, EC20 dopamine potentiation | potentiation, % at 10 µM | P14416 | actives 0.34% (n = 340,000);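 active = potentiation over 3 SD above the plate norm, cut at about 30% in these data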
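Using a no-wash calcium dye in inducible, force-coupled HEK293 Trex cells expressing D2, we tracked fluorescence each second for 180 s after compound, then for 180 s after EC20 dopamine to detect augmented signalling.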
D2 ag-1 – activates the human D2 dopamine receptor | actives 0.53% (n = 340,000) | HEK293 T-REx D2 cells, calcium flux agonist mode | activation, % at 2 µM | P14416 | AID 485358;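 active = activation over 3 SD above normal in the single-dose calcium agonist read, cut at about 30% in these data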
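Agonism scored from kinetic calcium signal (1 read/sec, 180 s) following compound pin transfer, after a 10 s baseline. Cells: HEK293 Trex line expressing inducible D2 receptor coupled to calcium, dye-loaded after overnight culture at 30 C.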
D2 antag – D2 dopamine receptor (human) antagonism | P14416 | HEK293 TREx D2 cells, calcium flux, dopamine EC80 | inhibition, % at 10 µM | actives 2% (n = 340,000) | AID 485344; in the data active = inhibition above about 30%; inactive = below that, where a call was filed
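Calcium mobilization kinetics were recorded at 1 s intervals in tetracycline-induced HEK293 T-REx D2 cells, first for 180 s after compound addition and then 180 s after EC80 dopamine.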
D2 ag-2 – human D2 receptor agonism in beta-arrestin assay | P14416 | DiscoveRx PathHunter D2 beta-arrestin, luminescence, 90 min; 100% = 57 uM dopamine signal | activation, % (no concentration beside the values) | actives 0.084% (n = 360,000); in the data active = activation above about 40%; inconclusive = between about 15% and that limit
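DiscoveRx PathHunter D2 beta-arrestin cells (2,100/well) attached overnight, then compound-stimulated 90 min at 37 C in HBSS/10 mM HEPES/0.1% Tween-20 buffer; beta-galactosidase complementation read by luminescence after 1 h at ambient temperature. Dopamine 57 uM final (EC100) as control.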
D3 ag – confirmation of human D3 dopamine receptor agonists, beta-arrestin. shares compounds with D2 ag-1. DiscoveRx D3 beta-arrestin cells, luminescence, 90 min. Potency, µM (titrated, usually from 76.9 µM), usual class: activators. actives 4% (n = 2,300); also: nearly all actives have a fitted effect of over 70% in size
D2 ag-3 – counter-screen for D3 agonists: human D2 dopamine receptor agonism. shares compounds with D2 ag-1. DiscoveRx PathHunter D2 beta-arrestin, luminescence, 90 min; response scale: percent relative to full dopamine signal. Potency, µM (series often up to 76.9 µM), actives largely listed as activators. actives 5.9% (n = 2,300). AID 720507; also: nearly all actives have a fitted effect of over 70% in size
Large screens that a line does not name were inactive (follow-up assays come after a bar, where shown). Hits are enriched below; roughly 2.4% of the tested compounds scored in any of these assays. Unless noted, calls follow the shape of the dose curve; as a rule, active = well fitted activation curve with a large enough effect; inconclusive = small, poorly fitted or top-dose-only effect; inactive = flat fitted curve, though single readings scatter.

CCOc1ccccc1NC(=O)CSc1nnc(-c2cccnc2)o1	none
Cc1ccc(NC(=O)N2CCOCC2)cc1NC(=O)N1CCOCC1	none (no result: D2 PAM-2, D2 ag-1, D2 antag)
CCCN(C(=O)c1nn(-c2ccc(OC)cc2)c(=O)c2c1c1ccccc1n2C)c1ccc(CC)cc1	none (no result: D2 PAM-1, D2 PAM-2, D2 antag, D2 ag-2)
CCN(CC)c1ccc2cc(S(=O)(=O)c3ccc(C)cc3)c(=O)oc2c1	none | D3 ag inactive | D2 ag-3 inactive
COc1ccc(NC(=O)c2c(-c3ccc(C)cc3)nnc3ccccc23)cc1OC	none (no result: D2 PAM-1, D2 antag, D2 ag-2)
Cc1ccccc1C(=O)N1CCC(C(=O)N2CCN(Cc3ccc4c(c3)OCO4)CC2)CC1	none (no result: D2 PAM-2, D2 ag-1, D2 antag)
Cc1ccccc1CN1CCN(C(C)C(=O)NNC(=O)c2ccc(F)cc2)CC1 (stereo not drawn)	D2 ag-1 58 | D3 ag inactive | D2 ag-3 inactive
O=C1Cc2ccccc2Sc2cc(OCCCN3CCCCC3)ccc21	none
COc1ccc(/C=N/Nc2nnc(C)n2N)cc1OC(C)=O	none | D3 ag inconclusive | D2 ag-3 inactive
CC(OC(=O)C1CCCC1)C(=O)Nc1ncc(Cl)cc1Cl (stereo not drawn)	none | D3 ag inactive | D2 ag-3 inactive
CC(OC(=O)c1nc(Cl)ccc1Cl)C(=O)NC1CCCCC1C (stereo not drawn)	none | D3 ag inactive | D2 ag-3 inactive
OC(CNCCc1ccccc1)COc1ccc(OCC(O)CNCCc2ccccc2)cc1 (stereo not drawn)	none (no result: D2 PAM-2, D2 ag-1, D2 antag) | D3 ag inactive | D2 ag-3 inactive
OCC[C@H]1C[C@@H](O)[C@H](O)[C@]2(OCc3ccccc32)O1	none | D3 ag inactive | D2 ag-3 inactive
Cc1cccc(C)c1NC(=O)C[n+]1cc(-c2ccccc2)n2c1CCC2	D2 ag-1 75 | D3 ag inactive | D2 ag-3 inactive
O=C(CSC1=N/C(=C/c2ccc(Cl)c(Cl)c2)C(=O)N1c1ccccc1F)NC1CC1	D2 antag 52.1 | D3 ag inactive | D2 ag-3 inactive
OCC[C@H]1C[C@H](O)[C@@H](O)[C@@]2(OCCCc3ccccc32)O1	none | D3 ag inactive | D2 ag-3 inactive
COc1cc2c(cc1OC)CN(C(=O)c1ccc3nc[nH]c3c1)CC2	none
CN(CCNC(=O)C1CCN(S(=O)(=O)N2CCOCC2)CC1)CCc1ccccc1	D2 ag-1 55.1 | D3 ag inactive | D2 ag-3 inactive
O=C(O)CC1c2ccccc2CCN1C(=O)Nc1cc(Cl)ccc1Cl (stereo not drawn)	none (no result: D2 PAM-1, D2 antag, D2 ag-2)
Cc1ccc2[nH]c3c(=O)n(CC(=O)N(CCN(C)C)Cc4ccccc4)ncc3c2c1	none (no result: D2 PAM-1, D2 antag, D2 ag-2)
Cc1cccc(C(=O)NNC(=S)NC(=O)c2cccs2)c1	none | D3 ag inactive | D2 ag-3 inactive
COc1ccc2[nH]c(=O)c(CN(CCc3ccccc3)Cc3nnnn3CC3CCCO3)cc2c1 (stereo not drawn)	none | D3 ag inconclusive | D2 ag-3 inactive
Cc1ccc(NC(=O)CC(NC(=O)c2ccccc2Cl)c2ccccc2)nc1 (stereo not drawn)	none | D3 ag inactive | D2 ag-3 inactive
CC1CCCCC1NC(=O)COC(=O)c1ccc2c(c1)OCCO2 (stereo not drawn)	none
CCCCN(C)CCCNC(=O)C1CCC(CNS(=O)(=O)c2c(C)cc(C)cc2C)CC1 (stereo not drawn)	none (no result: D2 ag-1, D2 antag)
COc1ccc(-c2noc(CCC(=O)Nc3cccnc3)n2)cc1	none
CCOC(=O)C1(CCOc2ccccc2)CCN(Cc2cnc(C)s2)CC1	none
COc1ccc(C2=NOC3(CC(=O)N(c4ccc5ccccc5c4)C3=O)C2)c(OC)c1 (stereo not drawn)	none | D3 ag inactive | D2 ag-3 inactive
O=C1OC(N2CCN(c3ccccn3)CC2)c2ccccc21 (stereo not drawn)	D2 ag-1 55.2, D2 antag 33.8 | D3 ag inactive | D2 ag-3 inactive
O=[N+]([O-])c1ccc(CN2CCN(c3ncccn3)CC2)cc1	D2 PAM-1 inconclusive, D2 ag-1 82.6, D2 antag 85.0, D2 ag-2 48.6 | D3 ag inconclusive | D2 ag-3 17.8µM
CC(C)(C)c1ccc(OCC(O)CN2CCN(c3ccccn3)CC2)cc1 (stereo not drawn)	D2 PAM-1 55, D2 ag-1 86, D2 antag 87, D2 ag-2 inconclusive | D3 ag inconclusive | D2 ag-3 16µM
Cc1cc(=O)n2nc(N3CCC(C(=O)N4CCN(c5ccccc5)CC4)CC3)sc2n1	none | D3 ag inconclusive | D2 ag-3 inactive
N#Cc1ccc(NC(=O)CN2CCN(c3ccccn3)CC2)cc1	D2 ag-1 77.2, D2 antag 68.4, D2 ag-2 48.2 | D3 ag inconclusive | D2 ag-3 39.8µM
CC1(c2ccc(OC(F)F)cc2)NC(=O)N(CC(=O)Nc2cccnc2Cl)C1=O (stereo not drawn)	none | D3 ag inactive | D2 ag-3 inactive
COc1ccc(NC(=O)COC(=O)CNC(=O)c2cccs2)cc1Cl	none | D3 ag inactive | D2 ag-3 inactive
COC(=O)[C@H](Cc1ccccc1)NS(=O)(=O)N[C@@H](Cc1ccccc1)C(=O)OC	none | D3 ag inactive | D2 ag-3 inactive
Cc1cc(C)cc(OC(C)C(=O)Nc2c(C(=O)c3ccccc3)oc3ccccc23)c1 (stereo not drawn)	none (no result: D2 PAM-1, D2 antag, D2 ag-2)
COc1ccc2[nH]c3c(=O)n(/N=C/[C@H]4C(C)C=C(C)CC4C)c(=O)[nH]c3c2c1 (stereo partly drawn)	D2 ag-1 40.8, D2 antag 35.8 | D3 ag inactive | D2 ag-3 inactive
FCCCOc1ccc(CN2CCN(c3ccccc3F)CC2)cc1	none (no result: D2 ag-1, D2 antag) | D3 ag inconclusive | D2 ag-3 inconclusive
CCOC(=O)C1=C(O)C(=O)N(c2ccc(S(N)(=O)=O)cc2)C1c1cccc([N+](=O)[O-])c1 (stereo not drawn)	none
Cc1ccc(-c2onc(C)c2C)cc1S(=O)(=O)N1CCC(C)CC1	none (no result: D2 PAM-1, D2 ag-1, D2 antag, D2 ag-2)
Cc1cccc(C(C)C)c1NC(=O)c1ccc2c(c1)CCN2S(C)(=O)=O	none (no result: D2 PAM-1, D2 antag, D2 ag-2)
CCN1CCN(c2ncnc3scc(-c4ccc(OC)cc4)c23)CC1	D2 ag-1 41, D2 ag-2 78 | D3 ag inactive | D2 ag-3 40µM
COc1cc(-c2nnc(NC(=O)CCS(=O)(=O)c3ccc(F)cc3)o2)cc(OC)c1OC	none
O=C(Nc1ccc(C(=O)NCCCN2CCN(c3ccccc3)CC2)cc1)C1=CSCCO1	D2 ag-1 82, D2 antag 81, D2 ag-2 44 | D3 ag inactive | D2 ag-3 inconclusive
Cc1cc(OC(C)C(=O)N2C[C@H]3C[C@@H](C2)c2cccc(=O)n2C3)c2c(C)c(C)c(=O)oc2c1 (stereo partly drawn)	D2 ag-1 41 | D3 ag inactive | D2 ag-3 inactive
CCc1cc(-c2nnn(CCC3COCCO3)c2C(C)(C)O)ccc1-c1cn(CCc2c[nH]c3ccccc23)nn1 (stereo not drawn)	none (no result: D2 PAM-1, D2 PAM-2, D2 ag-1, D2 antag)
COc1ccc(CC(=O)NC(C)(C)CC(C)=O)cc1OC	none
COCCNCCCOc1ccc(Cl)cc1Br	none
